Source: PubChem BioAssay (Tox21)
A number with no mark means an inactive call. Where a call stands in place of a potency, no number is given. Active and inactive are the calls of the source. Unless noted, calls come from the whole dose curve.

Tests used:
[1] = tested on: thyroid hormone receptor (rat, GH3 cells); assay: qHTS assay to identify small molecule agonists of the thyroid receptor (TR) signaling pathway (AID 743066); note: potency is the fitted concentration of half-maximal effect
[2] = target: Estrogen receptor (Homo sapiens) (UniProt P03372); assay: qHTS assay to identify small molecule antagonists of the estrogen receptor alpha (ER-alpha) signaling pathway (AID 743069; active = well fitted curve in the direction sought with a large enough effect in the signal ratio in the repeat runs, not every such curve was filed as active; inconclusive = weak or mixed curves, or effect the other way; inactive = no such curve, though single readings can be large or run the other way; the % refers to the signal ratio; note: potency is the fitted concentration of half-maximal effect)
Sequence of Estrogen receptor (Homo sapiens) (P03372 whole entry, looked up): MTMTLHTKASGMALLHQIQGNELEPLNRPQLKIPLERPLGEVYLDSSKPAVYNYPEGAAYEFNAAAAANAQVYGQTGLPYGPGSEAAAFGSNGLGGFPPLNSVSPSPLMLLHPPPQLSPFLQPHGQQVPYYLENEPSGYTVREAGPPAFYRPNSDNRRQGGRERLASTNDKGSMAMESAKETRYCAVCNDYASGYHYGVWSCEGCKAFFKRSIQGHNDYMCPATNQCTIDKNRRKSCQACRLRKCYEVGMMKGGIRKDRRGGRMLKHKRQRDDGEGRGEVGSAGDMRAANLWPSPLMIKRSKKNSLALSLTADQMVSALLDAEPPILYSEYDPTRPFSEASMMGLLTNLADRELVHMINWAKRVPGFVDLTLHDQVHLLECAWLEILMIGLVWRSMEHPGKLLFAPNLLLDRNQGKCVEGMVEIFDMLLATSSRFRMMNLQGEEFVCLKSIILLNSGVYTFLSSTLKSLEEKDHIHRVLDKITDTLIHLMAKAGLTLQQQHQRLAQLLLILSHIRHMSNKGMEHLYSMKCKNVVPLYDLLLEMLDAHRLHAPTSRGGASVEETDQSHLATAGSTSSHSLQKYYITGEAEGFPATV
Method in brief: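 Estradiol-stimulated ER-alpha-UAS-bla HEK293 cells, 18 hr compound exposure at 37C. LiveBLAzer B/G substrate, 2 hr RT, fluorescence read.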

[3] = qHTS assay to identify small molecule antagonists of the estrogen receptor alpha (ER-alpha) signaling pathway - cell viability counter screen (AID 743074);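 note: HEK293 cells carrying ER-alpha-UAS-bla reporter stimulated with 17beta-estradiol; nearly all actives have a fitted effect of over 45% in size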
[4] = target: Estrogen receptor (Homo sapiens) (UniProt P03372); assay: qHTS assay to identify small molecule agonists of the estrogen receptor alpha (ER-alpha) signaling pathway (AID 743075);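 note: HEK293 GripTite cells with ER-alpha and UAS-driven beta-lactamase reporter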
[5] = target: Estrogen receptor (Homo sapiens) (UniProt P03372); assay: qHTS assay to identify small molecule agonists of the estrogen receptor alpha (ER-alpha) signaling pathway using the BG1 cell line (AID 743079; active = well fitted curve in the direction sought with a large enough effect in the repeat runs; inconclusive = weak or mixed curves; inactive = no such curve, though single readings can be large; an effect the other way counts as inactive or inconclusive; note: nearly all actives have a fitted effect of over 20% in size; note: potency is the fitted concentration of half-maximal effect)
[6] = qHTS assay to identify small molecule antagonists of the estrogen receptor alpha (ER-alpha) signaling pathway using the BG1 cell line (AID 743080);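 note: BG1 cells stimulated with 17beta-estradiol alongside compound; series mostly up to about 70 µM; nearly all actives have a fitted effect of over 25% in size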
Method in brief: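 Seeding, 24 h rest, compound transfer from DMSO, 17beta-estradiol addition, 21.5 h incubation, CellTiter-Fluor (30 min, 37 C), then ONE-Glo (30 min, room temperature): this sequence was run on BG1-Luc-4E2 reporter cells.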

Aromatase (Homo sapiens) = Aromatase (Homo sapiens) (UniProt P11511); assay: qHTS assay to identify aromatase inhibitors (AID 743083; active = well fitted curve in the direction sought with a large enough effect in the repeat runs; inconclusive = weak or mixed curves; inactive = no such curve, though single readings can be large; an effect the other way counts as inactive or inconclusive; note: nearly all actives have a fitted effect of over 55% in size; note: potency is the fitted concentration of half-maximal effect)
Sequence of Aromatase (Homo sapiens) (P11511 whole entry, looked up): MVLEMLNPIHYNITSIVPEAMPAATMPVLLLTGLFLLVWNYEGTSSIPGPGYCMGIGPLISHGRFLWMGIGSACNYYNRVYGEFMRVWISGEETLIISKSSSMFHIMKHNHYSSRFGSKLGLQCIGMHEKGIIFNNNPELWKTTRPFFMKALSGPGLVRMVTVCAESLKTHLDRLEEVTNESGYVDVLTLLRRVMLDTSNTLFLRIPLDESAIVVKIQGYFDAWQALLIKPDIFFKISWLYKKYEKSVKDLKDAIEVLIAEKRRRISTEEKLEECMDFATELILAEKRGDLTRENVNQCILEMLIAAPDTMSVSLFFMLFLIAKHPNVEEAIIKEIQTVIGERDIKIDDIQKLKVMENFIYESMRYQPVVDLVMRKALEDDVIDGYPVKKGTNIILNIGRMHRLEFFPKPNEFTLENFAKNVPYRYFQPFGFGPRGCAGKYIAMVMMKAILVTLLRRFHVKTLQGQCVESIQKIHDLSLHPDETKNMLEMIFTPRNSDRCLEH

[7] = qHTS assay to identify small molecule antagonists of the estrogen receptor alpha (ER-alpha) signaling pathway using the BG1 cell line - cell viability counter screen (AID 743081; active = well fitted curve in the direction sought with a large enough effect in the repeat runs; inconclusive = weak or mixed curves; inactive = no such curve, though single readings can be large; an effect the other way counts as inactive or inconclusive;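 note: compound given together with 17beta-estradiol as the ER stimulus; nearly all actives have a fitted effect of over 45% in size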; note: potency is the fitted concentration of half-maximal effect)
[8] = qHTS assay to identify small molecule antagonists of the thyroid receptor (TR) signaling pathway (AID 743065; active = well fitted curve in the direction sought with a large enough effect in the repeat runs; inconclusive = weak or mixed curves; inactive = no such curve, though single readings can be large; an effect the other way counts as inactive or inconclusive; note: nearly all actives have a fitted effect of over 55% in size; note: potency is the fitted concentration of half-maximal effect)
Method in brief: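 GH3.TRE-Luc rat pituitary cells carrying two TR response elements driving luciferase were plated for 4 h, given compound plus 1 nM T3 (final), and incubated 23.5 h at 37 C. ONE-Glo luminescence measured reporter inhibition; CellTiter-Fluor fluorescence tracked cytotoxicity.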

| SMILES | Potency [1] | Potency [2] | Potency [3] | Potency [4] | Potency [5] | Potency [6] | Potency (Aromatase (Homo sapiens)) | Potency [7] | Potency [8] |
| --- | --- | --- | --- | --- | --- | --- | --- | --- | --- |
| O=C(CS)Nc1ccccc1 | inactive | 15.1 µM [inconclusive] (active) | inactive | inactive | 21.1 µM (active) | inactive | inactive |  |  |
| CCCCCCCCCOS(=O)(=O)O | inactive | inactive | inactive | inactive | 34.4 µM (active) | inactive | inactive | inactive |  |
| COc1ccc(-c2nc3ccc(C4=NNC(=O)CC4C)cc3[nH]2)cc1 (configuration not stated) | inactive |  | inactive |  |  |  | inactive | inactive | 23.7 µM (active) |
| Cc1cccc(C)c1NC(=O)CN(CC(=O)O)CC(=O)O | inactive |  | inactive |  |  |  | inactive | inactive | inactive |
| COc1cc2nc(N3CCN(C(=O)C4COc5ccccc5O4)CC3)nc(N)c2cc1OC (configuration not stated) | inactive |  | inactive |  |  |  |  | inactive |  |
| C=C1C(=C/C=C2\CCC[C@]3(C)[C@@H]([C@H](C)/C=C/[C@@H](O)C4CC4)CC[C@@H]23)C[C@@H](O)C[C@@H]1O |  | 21.3 µM [inconclusive] (active) | inactive | inactive | inactive |  | inactive | inactive | 26.6 µM (active) |
| CC(C)=CCC/C(C)=C/CC/C(C)=C/CO | inactive |  | inactive |  |  |  |  | inactive | 61.1 µM (active) |
| Cc1cccc(Nc2ccccc2)c1 | inactive |  | inactive |  |  |  |  | inactive |  |
| O=[N+]([O-])c1cccc(S(=O)(=O)O)c1 | inactive |  | inactive |  |  |  | inactive | inactive | inactive |
| CC(C)OC(=O)C(C)N(C(=O)c1ccccc1)c1ccc(F)c(Cl)c1 (configuration not stated) | inactive |  | inactive |  |  |  | inactive | inactive |  |
| O=[N+]([O-])c1ccc(NCCO)c(OCCO)c1 | inactive |  |  |  |  |  | 17.2 µM (active) | 68.7 µM (active) | inactive |
| Cc1cccc(C)c1OCC(=O)N[C@@H](Cc1ccccc1)[C@@H](O)C[C@H](Cc1ccccc1)NC(=O)[C@H](C(C)C)N1CCCNC1=O |  | 21.3 µM [inconclusive] (active) |  | inactive | inactive | inactive |  |  |  |
| S=C([S-])NCCNC(=S)[S-].[Mn+2] | inactive |  |  |  |  |  | inactive |  |  |
| OC(C#CCN1CCCC1)(c1ccccc1)c1ccccc1 | inactive |  | inactive |  |  |  | inactive |  |  |
| Nc1ccc(N)c2c1C(=O)c1ccccc1C2=O | inactive |  | inactive |  |  |  |  | 24.3 µM (active) | 24.3 µM (active) |
| Nc1ncn([C@H]2C[C@H](O)[C@@H](CO)O2)c(=O)n1 | 3.35 µM (active) |  | inactive |  |  |  | inactive | inactive |  |
| CN(Cc1ccc(C(C)(C)C)cc1)Cc1cccc2ccccc12 | inactive | inactive | inactive | inactive | inactive | inactive | inactive | inactive |  |
| CC[N+]1(CC)CCC(=C(c2ccccc2)c2ccccc2)C1C (configuration not stated) |  |  |  |  |  |  | inactive |  |  |
| CCC(C)(C)CC | inactive |  | inactive |  |  |  |  | inactive | inactive |
| O=C(Nc1ccc(S(=O)(=O)N2CCOCC2)cc1)c1cc(Cl)ccc1NS(=O)(=O)c1ccc(Cl)s1 |  |  |  | inactive | inactive | inactive | inactive | inactive | 18.8 µM (active) |
| Cc1oc(-c2ccccc2)nc1CCOc1cccc2c1ccn2CCC(=O)O | inactive |  | inactive | inactive | inactive | inactive | inactive | inactive |  |
| CCCCCCCCCCCCCCCCCCOS(=O)(=O)O | inactive |  | inactive | inactive | inactive | inactive |  | inactive | 48.6 µM (active) |
| C#CCN(C)CCCOc1ccc(Cl)cc1Cl | inactive | inactive | inactive | inactive | 29.8 µM (active) |  | inactive | inactive |  |
| CCCCCCCCCCCCCCCCOS(=O)(=O)O | inactive | inactive | inactive | inactive | inactive | inactive | inactive | inactive |  |
| CCCCCCCCCCCCCCOS(=O)(=O)O | inactive | inactive | inactive | inactive | inactive | inactive | inactive | inactive |  |
| C[N+]1(CC2COC(c3ccccc3)(C3CCCCC3)O2)CCCCC1 (configuration not stated) |  | inactive | inactive | inactive | inactive | inactive | inactive | inactive |  |
| CCCCCCCC/C=C\CCCCCCCC(=O)OCC | inactive |  | inactive |  |  |  | inactive | inactive |  |
| O=C1CCCCCCCCCCCC(=O)OCCO1 | inactive | inactive | inactive | inactive | inactive | inactive | 48.6 µM (active) | inactive |  |
| Clc1ccc(Cn2c(CN3CCCC3)nc3ccccc32)cc1 | inactive |  | inactive |  |  |  | inactive | inactive | 11.4 µM (active) |
| C1CCCNCCC1 | inactive |  | inactive |  |  |  | inactive | inactive | inactive |
